Source: PubChem BioAssay (several laboratories)
Peg3 promoter: reduces Peg3 promoter-driven luciferase expression in HeLa. HeLa PEG-Prom luciferase reporter, luminescence, overnight. inhibition, % at 20 µM. actives 1.7% (n = 360,000). AID 588405;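 active means inhibition of at least 50% at 20 µM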
Shn3 inh set2: inhibitors of Schnurri-3 3'UTR reporter in osteoblasts; Clone20 osteoblast Shn3 3'UTR firefly luciferase, 24 h; inhibition, % at 12.5 µM; actives 0.52% (n = 360,000); AID 588674;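 active means mean inhibition of at least 75% with every replicate also reaching 75%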;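 further: 0% = median of neutral control wells and 100% = pilot-screen positive control compound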
CF NFkB inh: blocks PAF-induced NF-kB reporter in cystic fibrosis cells; KKLEB NF-kB-GFP reporter, GFP fluorescence overnight; inhibition, % at 5 µM; actives 0.86% (n = 360,000); AID 588850;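 active means at least 50% inhibition at 5 µM, scaled per plate between neutral and stimulator controls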;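 further: PAF is a Pseudomonas aeruginosa culture filtrate used as stimulus; plate controls were PAF-stimulated DMSO wells for no effect and unstimulated DMSO wells for full effect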
EBV LMP1 NFkB: reduces LMP1-driven NF-kappaB luciferase signal; actives 0.69% (n = 350,000); AID 504558; inhibition, % at 12.5 µM; LMP1-induced NF-kappaB luciferase reporter cells, luminescence; in the data active means inhibition above about 41%;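 further: 0% = neutral control wells and 100% = reference inhibitor control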
HIF-2a block: HIF-2a inhibition; 786-0 RCC cells HIF-2a reporter, luciferase luminescence, overnight; inhibition, % at 18.8 µM; actives 0.72% (n = 360,000); AID 624352;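 active means inhibition of the luminescence signal of 40% or more relative to plate controls, in a single-dose primary screen at 18.75 µM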
KKLEB cytotox: CF airway cell cytotoxicity counter-screen | AID 602141 | actives 0.36% (n = 360,000) | activity change (cytotoxicity), % at 5 µM | KKLEB CF airway cells viability, ATPlite luminescence, overnight; hits give low values; cells stimulated with P. aeruginosa culture filtrate;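 active means corrected activity change at or below -50% at 5 µM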
* = called active by the depositor; x = not tested or not shown. In the library only some 2.9% were active in any assay of this set; here they are far more common.

SMILES | Peg3 promoter | Shn3 inh set2 | CF NFkB inh | EBV LMP1 NFkB | HIF-2a block | KKLEB cytotox
COc1ccc(C2c3c(ncn(CCCO)c3=N)Oc3ccc4ccccc4c32)cc1OC (centres undefined) | 23 | x | 7 | x | 7 | -6
COc1ccc2[nH]c3c(c2c1)CCN1C(=O)C(CC(=O)NCCc2ccccn2)C[C@H](C(=O)N2CCCCC2)[C@@]31CCc1ccccc1 (some centres undefined) | 6 | 8 | 21 | 3 | 7 | -13
N=c1n(Cc2ccccc2)c2ccccc2n1CC(O)COc1ccccc1 (centres undefined) | 71* | 89* | 16 | -18 | 6 | -18
COc1cc(-c2cc(C(=O)Nc3cc(S(=O)(=O)N4CCOCC4)ccc3O)c3ccccc3n2)cc(OC)c1OC | 27 | 20 | -27 | 4 | 14 | 8
Cc1cccc(NC(=O)C(=O)NCCCN2CCOCC2)c1 | -5 | -21 | -9 | -6 | -24 | 8
Cc1ccc(NC(=O)CSc2ncnc3ccccc23)cc1S(=O)(=O)N1CCCCC1 | 12 | 11 | 41 | 19 | 21 | 1
COc1ccc(-c2cccc(NC(=O)c3ccco3)c2)nn1 | 16 | 7 | 0 | 4 | -5 | -21
CCCN(CC(=O)Nc1ccccc1C)C(=O)c1ccc(N2CCCC2)c([N+](=O)[O-])c1 | -15 | 1 | -8 | -5 | -18 | 6
COc1cccc(/C=C2\SC(=S)N(CCC(=O)NCCc3ccc(O)cc3)C2=O)c1 | 95* | -5 | 13 | 41* | 29 | -9
CCn1c(CCl)nc2cc(S(=O)(=O)N3CCOCC3)ccc21 | 71* | -2 | 8 | x | 13 | 1
CCN(CC)c1ccc(/C=N/Nc2nc3ccccc3[nH]2)c(O)c1 | -12 | 77 | -4 | 55* | -119 | 5
O=C(O)c1ccccc1C(c1ccc(O)cc1)c1ccc(O)cc1 | -6 | 16 | -15 | -1 | 21 | 1
COc1ccc([N+](=O)[O-])cc1NC(=O)c1ccc(N2C(=O)CCC2=O)cc1 | 7 | -8 | -16 | -2 | 14 | 3
O=C(CN1C(=O)c2ccccc2S1(=O)=O)c1ccccc1F | 5 | 48 | 5 | 45* | 7 | 13
CCCCNC(=O)c1cc2c(=O)n(CC)c3ccccc3c2s1 | -12 | 0 | -65 | 6 | -34 | 8
CCC(=O)NC(c1cc(Cl)c2cccnc2c1O)C(C)C (centres undefined) | 35 | 69 | 1 | 47* | 16 | 7
COc1ccc2[nH]c3nc(SCC(=O)NNC(=O)c4ccc(OC)c(OC)c4)nnc3c2c1 | 6 | 5 | -6 | -18 | -9 | 16
CCN(CC(=O)NCc1ccc(Cl)cc1)CC(=O)NC1(C#N)CCCC1 | -3 | -1 | 7 | -3 | 10 | -2
O=C(COc1ccc(S(=O)(=O)N2CCOCC2)cc1)N1CCc2ccccc2C1 | -2 | 12 | 4 | 0 | 20 | -4
Cc1ccc(-c2csc(/C(C#N)=C/Nc3ccc4c(c3)OCCO4)n2)cc1 | 31 | 3 | 68* | 0 | -5 | -66*
COC(=O)/C=C1\NCCNC1=O | 13 | 12 | 10 | 2 | 8 | -14
O=C(c1ccc([N+](=O)[O-])cc1)N1CCSC1c1ccccc1Cl (centres undefined) | 12 | -3 | 3 | 8 | 21 | -3
COc1ccc(C2CC(c3ccc4ccccc4c3)=NN2C(=O)CNC2CCCCC2)cc1 (centres undefined) | 90* | 13 | 30 | -5 | -104 | -31
CCn1c2ccccc2c2cc(/C=N/n3cn[nH]c3=S)ccc21 | 46 | 4 | 16 | 80* | 10 | -34
CCOC(=O)COc1ccccc1/C=C\[N+](=O)[O-] | 110* | 97* | 81* | 15 | 92* | -29
SMILES | Peg3 promoter | Shn3 inh set2 | CF NFkB inh | EBV LMP1 NFkB | HIF-2a block | KKLEB cytotox
CC1CCN(CC(C)OC(=O)c2ccc3c(c2)OCCO3)CC1 (centres undefined) | -24 | -14 | -12 | 6 | -25 | -8
CCCn1nc2cc(C(=O)N(CC)c3ccc(OC)cc3)ccc2c1OCC | 6 | -2 | 30 | 2 | 2 | -26
COc1cc([N+](=O)[O-])ccc1NC(=O)c1cccc(NC(=O)C(C)C)c1 | -1 | -42 | -15 | 5 | -23 | 1
COc1cc2[nH]c3c(N4CCN(c5ccccn5)CC4)ncnc3c2cc1OC | 100* | 45 | -22 | -6 | 24 | 6
CCN1CCN(c2c(Cl)cccc2NC(=O)c2ccc([N+](=O)[O-])o2)CC1 | 52* | 13 | 50 | -14 | -2 | -12
Cc1nc(-c2ccc3c(c2)OCCO3)cs1 | -227 | -57 | 9 | 4 | -196 | -1
COc1ccc(N2CCN(C(=O)CCN3C(=S)NC(C)(C)CC3C)CC2)cc1 (centres undefined) | 21 | 4 | 0 | -2 | 11 | 2
CC[N+]1(C)[C@@H]2CC[C@H]1CC(OC(=O)[C@H]1CCC(C(=O)OC3C[C@H]4CC[C@@H](C3)[N+]4(C)CC)(c3ccccc3)c3ccccc31)C2 (some centres undefined) | 3 | 3 | -27 | -2 | 3 | 11
CCc1ccc(NC(=O)C2CCN(S(=O)(=O)c3ccc4c(c3)NC(=O)C(C)S4)CC2)cc1 (centres undefined) | 35 | 90* | 14 | 27 | 5 | -1
COc1ccc(C2CC(O)(c3ccccc3)Oc3cc(OC)c(OC)c(OC)c32)cc1 (centres undefined) | 18 | 0 | 8 | -1 | -12 | -11
Cc1ccc(NC(=O)c2nc[nH]c2C(=O)NCCN(CCNC(=O)c2[nH]cnc2C(=O)Nc2ccc(C)cc2)CCNC(=O)c2[nH]cnc2C(=O)Nc2ccc(C)cc2)cc1 | 24 | 19 | 21 | -11 | -25 | -23
CCOC(=O)c1cn2nc(N3CCCC3)ccc2n1 | 6 | 25 | -11 | 53* | -27 | -1
Cc1cc(C)nc(Nc2ccc(Cl)cc2C)n1 | -11 | -6 | 10 | -5 | -12 | -3
Oc1c(C(Nc2ccccn2)c2ccccn2)ccc2cccnc12 (centres undefined) | 54* | 84 | -4 | 32 | -17 | -16
CC12CCC(C/C1=N\N=C1\NC(=O)/C(=C\c3ccc(Cl)cc3)S1)C2(C)C (centres undefined) | -30 | 28 | 89* | 6 | -84 | -94*
Cc1ccnc(NC(=O)c2cc3ccccc3o2)c1 | 51* | 57 | 0 | 39 | 35 | -41
CC(=O)Nc1ccc(S(=O)(=O)NCCc2ccc3c(c2)OCCO3)cc1 | 8 | 5 | -30 | 1 | 12 | 10
Cc1ccc(/C=C2/SC(=S)N(CCCC(=O)Nc3cc([N+](=O)[O-])ccc3O)C2=O)cc1 | 10 | 14 | 8 | 5 | 65* | -12
